Source: article PMC7862700, “An all-to-all approach to the identification of sequence-specific readers for epigenetic DNA modifications on cytosine”

Each sequence was assayed against T1, ERF (Homo sapiens, UniProt P50548 1-548) (assay: DAPPL (digital affinity profiling via proximity ligation, sequencing); 10 mM Tris-HCl pH 7.5, 50 mM NaCl, 1 mM DTT, 4% glycerol, room temperature, 30 min; GST-TFs on glutathione beads, 16-mer random dsDNA library, 0.1% formaldehyde crosslink after washing; high values mean tight binding). Conditions: protein: recombinant; tags: N-terminal GST; dsDNA, one strand shown.
T1 sequence: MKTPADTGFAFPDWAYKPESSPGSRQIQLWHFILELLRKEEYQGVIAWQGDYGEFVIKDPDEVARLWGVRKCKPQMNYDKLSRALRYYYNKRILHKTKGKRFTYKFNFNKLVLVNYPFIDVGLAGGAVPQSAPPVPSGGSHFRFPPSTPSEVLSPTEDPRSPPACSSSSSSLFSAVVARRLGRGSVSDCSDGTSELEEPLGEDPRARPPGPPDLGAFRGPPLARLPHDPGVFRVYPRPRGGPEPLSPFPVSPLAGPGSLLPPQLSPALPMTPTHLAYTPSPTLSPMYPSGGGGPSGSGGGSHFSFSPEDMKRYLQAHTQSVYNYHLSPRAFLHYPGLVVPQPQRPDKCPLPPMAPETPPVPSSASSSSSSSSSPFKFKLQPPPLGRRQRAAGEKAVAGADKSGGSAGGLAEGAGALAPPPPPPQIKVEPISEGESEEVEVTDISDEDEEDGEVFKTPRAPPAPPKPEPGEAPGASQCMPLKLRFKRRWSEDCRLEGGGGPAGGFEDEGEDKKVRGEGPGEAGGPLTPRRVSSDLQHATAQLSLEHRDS
How it was run: (§1)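 Pools of DNA-barcoded human transcription factors, expressed in yeast as GST fusions on glutathione beads and combined with a tag-only sample, were incubated with 200 nmole of a 16-mer random double-stranded DNA library. Incubation took 30 min at room temperature in Tris/NaCl/DTT/glycerol buffer and was followed by washing, 0.1% formaldehyde crosslinking, proximity ligation (BsaI/T4 ligase, 1 h, 37 °C), PCR amplification and sequencing on an Illumina NextSeq500. Binding signal is the ratio of a hexamer's read frequency for a factor to its frequency for the tag-only sample.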

Q: How did the binding signal turn out when CTTCGA was run?
A: Its binding signal is 1.41 fold enrichment (6-mer frequency, TF over GST control).

Q: How did the binding signal turn out when CTCGCA was run?
A: Its binding signal is 1.26 fold enrichment (6-mer frequency, TF over GST control).

Q: For TTTTAC, which binding signal is on record?
A: The binding signal was 1.3 fold enrichment (6-mer frequency, TF over GST control).

Q: With TCCCAT as the sequence, how does the binding signal read?
A: Its binding signal is 1.4 fold enrichment (6-mer frequency, TF over GST control).

Q: For AAAAAT, which binding signal is on record?
A: The binding signal was 1.35 fold enrichment (6-mer frequency, TF over GST control).

Q: With TTATCG as the sequence, how does the binding signal read?
A: The binding signal was 1.2 fold enrichment (6-mer frequency, TF over GST control).

Q: Which binding signal does the source give for AATTAA here?
A: The binding signal was 1.31 fold enrichment (6-mer frequency, TF over GST control).

Q: Which binding signal does the source give for AACATT here?
A: Its binding signal is 1.33 fold enrichment (6-mer frequency, TF over GST control).

Q: With CTAGCA as the sequence, how does the binding signal read?
A: Its binding signal is 1.21 fold enrichment (6-mer frequency, TF over GST control).

Q: With TCTCGA as the sequence, how does the binding signal read?
A: Its binding signal is 1.35 fold enrichment (6-mer frequency, TF over GST control).

Q: Which binding signal does the source give for AAAACG here?
A: The binding signal was 1.24 fold enrichment (6-mer frequency, TF over GST control).

Q: AAACAT was tested. Which binding signal did it give?
A: Its binding signal is 1.45 fold enrichment (6-mer frequency, TF over GST control).

Q: How did the binding signal turn out when TTCGCT was run?
A: Its binding signal is 1.4 fold enrichment (6-mer frequency, TF over GST control).

Q: For GCTAAA, which binding signal is on record?
A: The binding signal was 1.19 fold enrichment (6-mer frequency, TF over GST control).

Q: For GCTTTA, which binding signal is on record?
A: The binding signal was 1.25 fold enrichment (6-mer frequency, TF over GST control).

Q: How did the binding signal turn out when TTCCTT was run?
A: Its binding signal is 1.77 fold enrichment (6-mer frequency, TF over GST control).

Q: For CTCGAC, which binding signal is on record?
A: The binding signal was 1.48 fold enrichment (6-mer frequency, TF over GST control).

Q: TTCACT was tested. Which binding signal did it give?
A: Its binding signal is 1.42 fold enrichment (6-mer frequency, TF over GST control).

Q: TACTCA was tested. Which binding signal did it give?
A: Its binding signal is 1.14 fold enrichment (6-mer frequency, TF over GST control).

Q: For AATACC, which binding signal is on record?
A: Its binding signal is 1.29 fold enrichment (6-mer frequency, TF over GST control).

Q: For TTCTGA, which binding signal is on record?
A: The binding signal was 1.16 fold enrichment (6-mer frequency, TF over GST control).

Q: How did the binding signal turn out when ATTCAC was run?
A: The binding signal was 1.21 fold enrichment (6-mer frequency, TF over GST control).

Q: TCTAAA was tested. Which binding signal did it give?
A: Its binding signal is 1.17 fold enrichment (6-mer frequency, TF over GST control).

Q: For TATCAT, which binding signal is on record?
A: The binding signal was 1.14 fold enrichment (6-mer frequency, TF over GST control).

Q: Which binding signal does the source give for TGGCAT here?
A: Its binding signal is 1.11 fold enrichment (6-mer frequency, TF over GST control).

Q: With ATCTTA as the sequence, how does the binding signal read?
A: Its binding signal is 1.1 fold enrichment (6-mer frequency, TF over GST control).

Q: How did the binding signal turn out when TCTAAG was run?
A: The binding signal was 1.25 fold enrichment (6-mer frequency, TF over GST control).

Q: How did the binding signal turn out when ATTGGT was run?
A: The binding signal was 1.21 fold enrichment (6-mer frequency, TF over GST control).

Q: How did the binding signal turn out when GATGAC was run?
A: Its binding signal is 1.45 fold enrichment (6-mer frequency, TF over GST control).

Q: How did the binding signal turn out when CTTTGT was run?
A: The binding signal was 1.3 fold enrichment (6-mer frequency, TF over GST control).

Q: CCTTTA was tested. Which binding signal did it give?
A: The binding signal was 1.34 fold enrichment (6-mer frequency, TF over GST control).

Q: With TCGACT as the sequence, how does the binding signal read?
A: Its binding signal is 1.34 fold enrichment (6-mer frequency, TF over GST control).

Q: How did the binding signal turn out when TATTAT was run?
A: Its binding signal is 1.19 fold enrichment (6-mer frequency, TF over GST control).

Q: Which binding signal does the source give for GATGTA here?
A: Its binding signal is 1.18 fold enrichment (6-mer frequency, TF over GST control).

Q: How did the binding signal turn out when GCTCCC was run?
A: The binding signal was 1.29 fold enrichment (6-mer frequency, TF over GST control).

Q: CGACTC was tested. Which binding signal did it give?
A: Its binding signal is 1.59 fold enrichment (6-mer frequency, TF over GST control).

Q: ATTGCA was tested. Which binding signal did it give?
A: The binding signal was 1.23 fold enrichment (6-mer frequency, TF over GST control).

Q: For CTTCCC, which binding signal is on record?
A: The binding signal was 1.94 fold enrichment (6-mer frequency, TF over GST control).

Q: With CAATAA as the sequence, how does the binding signal read?
A: Its binding signal is 1.15 fold enrichment (6-mer frequency, TF over GST control).

Q: With ACTAAC as the sequence, how does the binding signal read?
A: Its binding signal is 1.34 fold enrichment (6-mer frequency, TF over GST control).

Each sequence was assayed against T2, ETV3L (Homo sapiens, UniProt Q6ZN32 1-361) in the same assay as above. Conditions: protein: recombinant; tags: N-terminal GST; dsDNA, one strand shown.
T2 sequence: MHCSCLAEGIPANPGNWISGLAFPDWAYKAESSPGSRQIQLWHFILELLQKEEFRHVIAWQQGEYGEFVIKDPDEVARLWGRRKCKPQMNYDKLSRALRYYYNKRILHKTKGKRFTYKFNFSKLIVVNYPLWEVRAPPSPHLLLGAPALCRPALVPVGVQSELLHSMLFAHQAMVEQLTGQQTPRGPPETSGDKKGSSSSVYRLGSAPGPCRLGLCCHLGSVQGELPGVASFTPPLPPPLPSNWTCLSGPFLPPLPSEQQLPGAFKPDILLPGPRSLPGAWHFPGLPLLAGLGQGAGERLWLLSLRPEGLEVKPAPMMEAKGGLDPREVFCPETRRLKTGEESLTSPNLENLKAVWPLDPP
How it was run: as §1

Q: How did the binding signal turn out when CTTCGA was run?
A: The binding signal was 1.37 fold enrichment (6-mer frequency, TF over GST control).

Q: Which binding signal does the source give for CTCGCA here?
A: The binding signal was 1.3 fold enrichment (6-mer frequency, TF over GST control).

Q: TTTTAC was tested. Which binding signal did it give?
A: The binding signal was 1.32 fold enrichment (6-mer frequency, TF over GST control).

Q: TCCCAT was tested. Which binding signal did it give?
A: The binding signal was 1.38 fold enrichment (6-mer frequency, TF over GST control).

Q: How did the binding signal turn out when AAAAAT was run?
A: Its binding signal is 1.34 fold enrichment (6-mer frequency, TF over GST control).

Q: TTATCG was tested. Which binding signal did it give?
A: The binding signal was 1.32 fold enrichment (6-mer frequency, TF over GST control).

Q: How did the binding signal turn out when AATTAA was run?
A: Its binding signal is 1.2 fold enrichment (6-mer frequency, TF over GST control).

Q: Which binding signal does the source give for AACATT here?
A: Its binding signal is 1.34 fold enrichment (6-mer frequency, TF over GST control).

Q: CTAGCA was tested. Which binding signal did it give?
A: The binding signal was 1.28 fold enrichment (6-mer frequency, TF over GST control).

Q: TCTCGA was tested. Which binding signal did it give?
A: Its binding signal is 1.35 fold enrichment (6-mer frequency, TF over GST control).

Q: AAAACG was tested. Which binding signal did it give?
A: The binding signal was 1.19 fold enrichment (6-mer frequency, TF over GST control).

Q: AAACAT was tested. Which binding signal did it give?
A: The binding signal was 1.46 fold enrichment (6-mer frequency, TF over GST control).

Q: Which binding signal does the source give for TTCGCT here?
A: The binding signal was 1.24 fold enrichment (6-mer frequency, TF over GST control).

Q: How did the binding signal turn out when GCTAAA was run?
A: The binding signal was 1.15 fold enrichment (6-mer frequency, TF over GST control).

Q: GCTTTA was tested. Which binding signal did it give?
A: The binding signal was 1.15 fold enrichment (6-mer frequency, TF over GST control).

Q: With TTCCTT as the sequence, how does the binding signal read?
A: The binding signal was 1.91 fold enrichment (6-mer frequency, TF over GST control).

Q: For CTCGAC, which binding signal is on record?
A: Its binding signal is 1.37 fold enrichment (6-mer frequency, TF over GST control).

Q: With TTCACT as the sequence, how does the binding signal read?
A: The binding signal was 1.4 fold enrichment (6-mer frequency, TF over GST control).

Q: With TACTCA as the sequence, how does the binding signal read?
A: Its binding signal is 1.23 fold enrichment (6-mer frequency, TF over GST control).

Q: AATACC was tested. Which binding signal did it give?
A: Its binding signal is 1.15 fold enrichment (6-mer frequency, TF over GST control).
